The sample as a whole holds a higher share of hits than the screen did.
Shiga toxin inh = inhibitors of Shiga toxin in Vero cells. AID 2315. 290,000 compounds, 9.2% hits. inhibition, % at 38.7 µM. Vero cells, Shiga toxin protein synthesis inhibition reporter; in the data active = inhibition mostly above about 28%, no sharp cut-off; inactive = mostly below about 43%; also: 0% is about no effect
RE007 growth inh = less growth of the S. pombe RE007 Vpr strain; S. pombe RE007 Vpr strain, BacTiter-Glo ATP luminescence, 24 h; Potency, µM (highest dose often 92.2 µM), without a hit: at the highest dose activity change, negative = less growth, actives largely listed as inhibitors; 360,000 compounds, 0.21% hits; AID 651644; active = well fitted falling curve with a large enough effect; inconclusive = small, poorly fitted or top-dose-only effect; inactive = no such curve, though single readings can be large or run the other way; also: potency is read from the fitted curve at half-maximal effect; % is scaled to controls: 0 for no effect and ±100 for the full control effect; nearly all actives have a fitted effect of over 50% in size
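Fission yeast strain RE007, carrying one chromosomally integrated HIV-1 vpr copy, was seeded at OD 0.01 in PMG+AL medium with 23 nL pinned compound. After 24 h at 30 °C and 99% humidity, viability was read by BacTiter-Glo luminescence.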
Tb PYK inh = inhibitors of Trypanosoma brucei pyruvate kinase; 410,000 compounds, 0.12% hits; AID 624173; Q57TT1; TbPYK enzyme, Kinase-Glo Plus ATP luminescence, 45 min; Potency, µM (series often up to 76.8 µM), inactives show at the top dose activity, negative = inhibition, hits mostly inhibitors; also: potency is read from the fitted curve at half-maximal effect; % is scaled to controls: 0 for no effect and ±100 for the full control effect; nearly all actives have a fitted effect of over 50% in size
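Screened from lowest to highest concentration, compounds were pinned into TbPYK/substrate mixtures, and ADP (130 uM final) was added. Plates sat at room temperature for 45 min prior to Kinase-Glo Plus detection by luminescence.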
Giardia FBPA inh = blocks Giardia fructose-bisphosphate aldolase activity | A8B2U2 | 290,000 compounds, 0.71% hits | Potency, µM (top dose mostly 59.6 µM), inactives show at the highest dose activity, negative = inhibition, hits mostly inhibitors | purified Giardia FBPA; also: potency is read from the fitted curve at half-maximal effect; % is scaled to controls: 0 for no effect and ±100 for the full control effect; nearly all actives have a fitted effect of over 55% in size
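Giardia FBPA (40 nM reagent) was preincubated 10 min at RT with compound (up to 57.5 uM final), then substrate plus GAPDH/TPI/NAD/arsenate coupling system with diaphorase/resazurin was added; resorufin fluorescence (525/598 nm) was read after 20 min.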
Cycloheximide cs = counter-screen for Shiga toxin inhibitors: cycloheximide protein synthesis inhibition; cell reporter, cycloheximide protein synthesis inhibition counterscreen; max response, %; 300,000 compounds, 12% hits; AID 2314; in the data active = max response mostly above about 13%, no sharp cut-off; inactive = mostly below about 14%; also: read at 38.3 µM for the half of the compounds with a filed dose; 0% is about no effect
LmPK inh = LmPK (Leishmania mexicana) enzyme inhibition; purified LmPK, Kinase-Glo ATP luminescence, 1 h; Potency, µM (series often up to 57.5 µM), without a hit: at the highest dose activity change, negative = inhibition, hits mostly inhibitors; 290,000 compounds, 0.37% hits; AID 1721; also: potency is read from the fitted curve at half-maximal effect; % is scaled to controls: 0 for no effect and ±100 for the full control effect
Target sequence (Q27686 whole entry, looked up): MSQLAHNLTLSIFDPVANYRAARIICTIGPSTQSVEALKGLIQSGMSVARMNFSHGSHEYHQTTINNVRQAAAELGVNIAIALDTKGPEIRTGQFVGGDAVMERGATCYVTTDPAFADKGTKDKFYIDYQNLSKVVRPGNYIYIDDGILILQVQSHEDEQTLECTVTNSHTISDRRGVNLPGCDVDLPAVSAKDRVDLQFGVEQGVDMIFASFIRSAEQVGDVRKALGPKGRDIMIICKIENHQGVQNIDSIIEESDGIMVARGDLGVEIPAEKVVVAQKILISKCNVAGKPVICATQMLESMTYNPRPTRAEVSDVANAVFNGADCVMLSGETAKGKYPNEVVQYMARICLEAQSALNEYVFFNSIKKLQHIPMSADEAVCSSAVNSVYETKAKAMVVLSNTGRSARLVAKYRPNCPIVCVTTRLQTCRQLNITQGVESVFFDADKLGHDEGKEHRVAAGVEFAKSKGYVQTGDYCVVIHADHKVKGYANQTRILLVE
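0.1 nM LmPK, 0.5 mM PEP, 0.1 mM ADP; 50 mM imidazole pH 7.2, 7 mM MgCl2, 50 mM KCl; 1 h RT. Kinase-Glo luminescence readout, normalized to no-enzyme (full inhibition) and uninhibited wells.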
The depositor's hits bear a star; u = inconclusive; x = not tested or not shown. Unless noted, calls follow the shape of the dose curve; as a rule, active = well fitted curve in the direction sought with a large enough effect; inconclusive = small, poorly fitted or top-dose-only effect, or another doubt; inactive = no such curve, though single readings can be large; an effect the other way counts as inactive or inconclusive.

SMILES	Shiga toxin inh	RE007 growth inh	Tb PYK inh	Giardia FBPA inh	Cycloheximide cs	LmPK inh
COc1ccc(CN2CCc3c(c(=O)n4ncc(C(=O)N5CCN(c6ccccc6F)CC5)c4n3C)C2)cc1	x	x	3.2%	x	x	x
O=C1CCCc2cc(S(=O)(=O)NCC3CCC(C(=O)Nc4ccc(Cl)cc4)CC3)ccc2N1 (centres undefined)	x	x	0.5%	x	x	x
Cc1ccccc1Cc1c(C)nc2nc(SCC(=O)NC(C)c3ccccc3)nn2c1C (centres undefined)	x	x	3.4%	x	x	x
O=C(NCCc1ccccc1)c1ccccc1SCC(=O)N1CCCC1	97.3*	-8.2%	5.6%	13.5%	26.8*	-1.5%
COc1cc(/C=N/NC(=O)c2cccc([N+](=O)[O-])c2)ccc1O	21.1	7.7%	2.3%	-10.7%	20.4	2.7%
O=C(Nc1ccc2nc(SCC(=O)N3CCCc4ccccc43)sc2c1)c1ccccc1	x	x	0.9%	x	x	x
CC(C)(C)c1ccc(C(=O)Nc2ncn[nH]2)cc1	75.0*	16.9%	-2.3%	-11.1%	33.2*	-28.2%
Oc1ccccc1OCc1nc2ccccc2s1	142.6*	7.5%	-24.9%	-10.5%	35.1*	-19.8%
CC(Cc1ccccn1)NC(=O)c1ccc(OC2CCN(CCc3ccccc3)CC2)cc1 (centres undefined)	47.2*	0.0%	-3.7%	6.7%	29.3*	-3.4%
CCOc1ccc(-c2nc(-c3ccc(OC)c(OC)c3)no2)cc1OCC	-6.9	x	x	5.0%	-3.0	3.2%
CCOC(=O)c1c(C)nc2c3ccccc3ccn12	36.8*	-15.9%	-2.1%	-13.4%	32.0*	-16.4%
COc1ccc(NS(=O)(=O)c2ccc(N3CCCC3)c(NC(=S)Nc3cccc(S(=O)(=O)N(C)C)c3)c2)cc1	63.1*	x	x	2.7%	33.4*	4.3%
CCOc1ccc(NS(=O)(=O)c2cc(NC(=O)c3ccc(C)cc3)ccc2Cl)cc1	-14.2	19.9%	-10.7%	-3.4%	17.0*	1.3%
Cc1ccc(Nc2nnc(-c3ccc4c(c3)OCO4)o2)c(C)c1	62.5*	2.1%	-19.9%	-18.9%	31.9*	5.5%
COc1cc(OC)cc(-c2nc(-c3ccccc3)no2)c1	54.9	-7.0%	3.4%	-5.0%	17.1*	0.6%
O=C(Nc1ccccc1N1CCCC1)c1ccc([N+](=O)[O-])o1	41.4*	-23.1%	0.2%	x	36.1*	-2.8%
Cc1ccc(C2CCN(C(=S)NC(C)C)C2)cc1 (centres undefined)	64.1*	-2.5%	-4.8%	5.8%	8.7	4.5%
CCN(C(=O)c1cccn(Cc2cccc(Cl)c2)c1=O)c1ccccc1	x	x	-3.0%	x	x	x
COc1ccc(C(=O)Nc2ccc(N3CCCC3)cc2)cc1OC	51.4*	-4.6%	u	-23.2%	34.3*	u
O=C(Cc1ccccc1)N/N=C/c1ccccc1Cl	53.2	0.5%	-3.7%	-12.5%	40.9*	-4.0%
CCc1ccccc1NC(=O)CSc1ncc2c(n1)-c1ccccc1N(Cc1ccc(C)cc1)S2(=O)=O	x	x	6.4%	x	x	x
O=C(Nc1ccc(N=Nc2ccccc2)cc1)c1cccc(Cl)c1	-0.5	-13.5%	0.7%	4.8%	-1.0	2.0%
O=C(Nc1cccc(-c2nc3ccccc3s2)c1)C1=COCCO1	50.2*	u	-8.2%	2.3%	43.8*	-0.1%
Cc1cc(=O)n(Cc2ccccc2)c2c1c(C)nn2C	x	x	3.3%	x	x	x
CCN1CCN(Cc2c(O)ccc3c(C)c(-c4ccc(OC)cc4)c(=O)oc23)CC1	x	x	-0.3%	x	x	x
SMILES	Shiga toxin inh	RE007 growth inh	Tb PYK inh	Giardia FBPA inh	Cycloheximide cs	LmPK inh
CCN(C(=O)COC(=O)c1c(C)nn(-c2ccccc2)c1C)C1CCS(=O)(=O)C1 (centres undefined)	42.6*	0.3%	-7.8%	4.5%	16.2*	-13.0%
COC1CCN(C(=O)c2ccc3oc(Cc4ccc(Cl)cc4)nc3c2)CC1	-3.7	5.9%	2.3%	6.7%	9.6	-3.1%
Cc1[nH]c(C)c(S(=O)(=O)Nc2cccc(Cl)c2C)c1C(=O)N1CCCCC1	-6.8	-6.9%	-9.9%	-1.5%	-6.9	-3.1%
COc1ccc(C2=CSC3=NNC4(CCCCC4)NN23)cc1	102.5*	9.8%	2.5%	-3.2%	34.7*	-2.8%
Nc1ccc(N=Nc2ccc(O)cc2)c(N)n1	x	-23.3%	-18.0%	x	x	x
CC1(C)CC(=O)c2sc(NC(=O)CN3C(=O)CCC3=O)nc2C1	74.5*	-0.5%	-1.4%	17.4%	50.5*	1.8%
Cc1ccc(C)c(Cn2c(=O)n(C(C)C)c(=O)c3oc4ccccc4c32)c1	x	x	1.5%	x	x	x
Cc1cccc(NC(=S)NNC(=S)NCc2ccccc2)c1	48.5	-9.1%	-17.2%	18.3%	44.3*	6.8%
Cc1cccc(NC(=O)NCc2ccccn2)c1	51.3*	19.9%	-10.0%	3.6%	26.7*	3.2%
Cc1ccc([N+](=O)[O-])c(OCc2ncc(Cl)n2C)c1	72.0*	-2.8%	1.9%	-9.3%	38.7*	-3.5%
Cc1c(OCC(=O)Nc2cccnc2)ccc2c3c(c(=O)oc12)CCC3	23.4	-1.3%	-9.6%	x	19.8*	-9.9%
Cc1ccc(S(=O)(=O)CCc2nnc(NC(=O)C3CCCO3)s2)cc1 (centres undefined)	-16.4	12.9%	-0.3%	-0.2%	-2.4	3.1%
CCN(CC)S(=O)(=O)c1ccc(C)c(NC(=O)/C=C/c2cccs2)c1	-6.1	x	-6.6%	-1.8%	-2.4	0.0%
Nc1ncnc2c1nc(N1CCCCC1)n2[C@@H]1O[C@@H]2COP(=O)(O)O[C@H]2[C@H]1O	-13.0	x	x	-1.0%	-6.9	x
CC12CCC=CC1C(c1ccc3ccccc3c1Br)N(Cc1ccccc1)C2=O (centres undefined)	-2.9	x	x	-21.0%	10.0	x
CC(C)(C)OC(=O)C[C@@H]1C/C=C\C[C@H](CC(=O)NCCO)C(=O)N2CCC[C@@H]2COC1=O	x	4.1%	-1.7%	x	x	x
O=C(Nc1ccccc1)N1CCN(c2nc3ccccc3s2)CC1	0.0	1.1%	2.6%	-3.3%	26.7*	3.1%
CCOC(=O)CNC1CC(=O)N(c2ccc(Br)cc2)C1=O (centres undefined)	5.3	12.6µM*	-0.3%	2.3%	-1.5	-11.6%
COc1ccc(-c2c(C)c3ccc(O)c(CN4CCN(CCO)CC4)c3oc2=O)cc1OC	x	x	0.3%	x	x	x
Cc1cccc(Nc2nnc(SCC(=O)NCc3cccs3)s2)c1	62.4*	1.5%	-1.1%	6.1%	19.3*	1.6%
COc1ccc(C(=O)NC(=S)NCC2CCCO2)cc1 (centres undefined)	53.5*	-25.5%	-3.2%	-0.4%	41.5*	-0.7%
CNc1ccnc(-c2cccc(NS(C)(=O)=O)c2)n1	x	x	x	0.9%	x	x
CC(=O)c1ccc(C(=O)Nc2sc3c(c2C(N)=O)CCN(Cc2ccccc2)C3)cc1	-1.1	x	x	u	-1.2	0.0%
C[C@H](N)Cc1c[nH]c2ccc(O)cc12	x	x	x	-27.1%	x	x
CCOC(=O)C1=C(C)Nc2ccccc2S1	31.1*	-28.9%	6.3%	-18.1%	23.2*	6.1%
O=C(c1cc(F)c(F)cc1Cl)N1CCN(S(=O)(=O)c2cccs2)CC1	x	2.1%	-0.6%	x	x	x
CC(=O)c1ccc(NS(=O)(=O)c2ccc(N)cc2)cc1	49.7*	-9.6%	3.2%	10.6%	28.1*	1.0%

Bioassay records: PubChem BioAssay, National Center for Advancing Translational Sciences (NCATS)
